These results are taken from PubChem BioAssay (NCI).

Each structure is given as a SMILES string. About 83,000 compounds went through this panel and 20% of them were active in at least one assay; those are over-represented in the sample as a whole.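 48-hour exposure, single concentration, 96-well plates; percent growth endpoint where 0 means no net growth. Active: below 10.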 Values without a mark were called inactive. Active and inactive are the calls of the source.

This assay relates to HL-60(TB) leukemia. The assay can be described thus: NCI-60 one-dose screen, 48 h (100 = growth as untreated, 0 = no growth, -100 = all killed). Particulars: 10 µM unless noted.
Turning to `Cc1ccc(-c2cc3nc(C(Cl)Cl)nc(-c4ccc(S(=O)(=O)N(C)C)cc4)n3n2)cc1`, the growth is 74.9%.
As to `O=C(CSc1ccc(-c2nc3ccccc3[nH]2)cn1)N1CCN(c2ccccc2F)CC1`, the growth is 64.6%.
`COC(=O)C(Cc1ccccc1)Nc1nc(NC(Cc2ccccc2)C(=O)OC)nc(N2CCOCC2)n1` (stereo unspecified): the growth was 103%.
With `NC(N)=Nc1ccc(Oc2cccc(Nc3ccc(Cl)cc3)c2)cn1` the figure was -69.4% (active); with `CC1(C)NCCC[C@]2(C)[C@H]3C/C(=N\O)C4[C@@H]5C[C@@](C)(CO)CC[C@]5(C)CC[C@@]4(C)[C@]3(C)CC[C@@H]12` (stereo partly specified), 68.9%; with `CN1CCN(Cc2ccc(NC(=O)c3cncc(C#Cc4cnc5ccc(OCC6(C)COC6)nn45)c3)cc2C(F)(F)F)CC1`, -27.6% (active).
